Source: ChEMBL document CHEMBL3988442, “University of Dundee, Small-Polar-MMV Screening Library” (2021)

Each compound was assayed against T1, Proteasome subunit beta (Trypanosoma cruzi) (UniProt O96673) (assay: Trypanosoma cruzi proteasome chymotrypsin-like activity (TcProtChymo) assay.). Conditions: 9.37 µM.
T1 sequence (whole entry): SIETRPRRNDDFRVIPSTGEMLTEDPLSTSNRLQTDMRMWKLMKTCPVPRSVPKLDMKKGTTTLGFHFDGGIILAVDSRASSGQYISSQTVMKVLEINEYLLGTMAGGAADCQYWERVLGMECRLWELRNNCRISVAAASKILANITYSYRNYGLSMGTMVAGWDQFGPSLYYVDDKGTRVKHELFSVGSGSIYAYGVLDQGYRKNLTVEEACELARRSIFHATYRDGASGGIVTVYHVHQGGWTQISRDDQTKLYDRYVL
Assay type: functional
Set-up: scale not given: in the data most compounds retested in dose-response had high values

Row | Compound | Percent Effect [%]
1 | N#CC1(C(=O)N2CCN(Cc3ccon3)CC2)CCC1 | 1.56
2 | Cc1ccc2c(c1)c(CNC(=O)C1CC(=O)N(C3CCCC3)C1)nn2C (stereo not given) | 21
3 | CCOc1cc(C)nc(N2CCN(Cc3nccn3C)CC2)n1 | 11.2
4 | CCN(CC)C(=O)CCNC(=O)N1CCC(c2ccccc2)C1 (stereo not given) | 0.172
5 | CCN1CCOC(CNCc2ccccc2OCC(=O)N(C)C)C1 (stereo not given) | -4.32
6 | CC(NCc1ccc(Cl)o1)c1nnc2n1CCCC2 (stereo not given) | 15
7 | Cc1ccc(NC(=O)Cn2cc(I)cn2)cc1 | 6.32
8 | CC(C)c1nnc2n1CCN(C(=O)CN1Cc3ccccc3C1=O)C2 | 4.34
9 | O=C(c1ccc(Cl)c(Cl)c1)N1CCCC(n2cncn2)C1 (stereo not given) | -7
10 | O=C1COc2cc(C(=O)NS(=O)(=O)c3ccccc3F)ccc2N1 | 5.16
11 | CN(C)[C@@H]1CCN(c2ncccn2)[C@H]1Cc1ccncc1 | 2.5
12 | O=C([C@H]1CCCO1)N1CCc2ncnc(NC3CC3)c2CC1 | 12.4
13 | c1ccc(-c2nnc(CNCCn3cccn3)o2)cc1 | 1.72
14 | CC(C)c1nc2c(n1C)CCN(Cc1nc(-c3cccs3)no1)C2 | 2.33
15 | COCCN1CC[C@@H]2OC[C@H](C(=O)NCc3cccs3)C[C@@H]2C1 | 8.3
16 | O=C(NCc1ccc(F)cc1)N1CCC(C2OCCO2)CC1 | 12.4
17 | CN(Cc1nnc(C2CC2)n1C)C1CCN(Cc2ccc(F)cc2)C1 (stereo not given) | 13
18 | CN(C(=O)c1cccc2[nH]ncc12)C1CCN(c2ccccn2)CC1 | -4.12
19 | Cc1nnc(N2CCC(CN(C)C(C)C)CC2)c(C#N)c1C | 3.64
20 | Cc1cc(-c2nnc(SCC(=O)O)n2C(C)c2ccccc2)nn1C (stereo not given) | 14.9
